Columns and labels:
Assay in all cases: DAPPL (digital affinity profiling via proximity ligation, sequencing); 10 mM Tris-HCl pH 7.5, 50 mM NaCl, 1 mM DTT, 4% glycerol, room temperature, 30 min; GST-TFs on glutathione beads, 16-mer random dsDNA library, 0.1% formaldehyde crosslink after washing; high values mean tight binding
[1] = target: T1, FEV (Homo sapiens, UniProt Q99581 1-238); conditions: protein: recombinant; tags: N-terminal GST; dsDNA, one strand shown
T1 sequence: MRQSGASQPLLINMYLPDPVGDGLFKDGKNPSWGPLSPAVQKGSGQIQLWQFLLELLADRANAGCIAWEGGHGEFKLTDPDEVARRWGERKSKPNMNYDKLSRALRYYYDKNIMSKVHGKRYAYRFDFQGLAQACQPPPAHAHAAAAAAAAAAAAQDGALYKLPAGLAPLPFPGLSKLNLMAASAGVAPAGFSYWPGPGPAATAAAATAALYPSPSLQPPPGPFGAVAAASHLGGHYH
Method in brief: (§1)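 Binding signal is each hexamer's read frequency for a factor divided by its frequency in the tag-only sample. The factors were GST-fused human transcription factors from yeast, captured on glutathione beads, DNA-barcoded and pooled with that sample. Pools were incubated with 200 nmole of a random double-stranded 16-mer DNA library in Tris/NaCl/DTT/glycerol buffer at room temperature for 30 min, then washed, crosslinked with 0.1% formaldehyde, proximity-ligated with BsaI/T4 ligase (1 h, 37 °C), PCR-amplified and sequenced on an Illumina NextSeq500.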

[2] = target: ETV5 (Homo sapiens, UniProt P41161 1-510); conditions: protein: recombinant; tags: N-terminal GST; dsDNA, one strand shown
ETV5, sequence (P41161 whole entry): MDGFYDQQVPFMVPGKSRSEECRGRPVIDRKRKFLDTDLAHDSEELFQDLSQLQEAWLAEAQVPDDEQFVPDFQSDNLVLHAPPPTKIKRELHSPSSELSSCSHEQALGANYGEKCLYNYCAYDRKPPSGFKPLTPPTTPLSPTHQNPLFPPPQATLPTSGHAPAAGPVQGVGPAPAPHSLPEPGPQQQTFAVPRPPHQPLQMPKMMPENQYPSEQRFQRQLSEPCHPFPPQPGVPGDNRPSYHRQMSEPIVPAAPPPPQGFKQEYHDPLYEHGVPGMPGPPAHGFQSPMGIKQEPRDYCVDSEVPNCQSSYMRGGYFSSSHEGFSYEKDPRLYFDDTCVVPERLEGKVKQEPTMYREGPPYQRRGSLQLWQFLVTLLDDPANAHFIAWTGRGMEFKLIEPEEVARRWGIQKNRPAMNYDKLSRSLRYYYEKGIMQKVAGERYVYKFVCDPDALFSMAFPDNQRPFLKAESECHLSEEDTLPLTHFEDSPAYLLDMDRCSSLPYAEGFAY
Method in brief: as §1

[3] = target: HSF1 (Homo sapiens, UniProt Q00613 1-529); conditions: protein: recombinant; tags: N-terminal GST; chain copies: 3; dsDNA, one strand shown
HSF1, sequence (Q00613 whole entry): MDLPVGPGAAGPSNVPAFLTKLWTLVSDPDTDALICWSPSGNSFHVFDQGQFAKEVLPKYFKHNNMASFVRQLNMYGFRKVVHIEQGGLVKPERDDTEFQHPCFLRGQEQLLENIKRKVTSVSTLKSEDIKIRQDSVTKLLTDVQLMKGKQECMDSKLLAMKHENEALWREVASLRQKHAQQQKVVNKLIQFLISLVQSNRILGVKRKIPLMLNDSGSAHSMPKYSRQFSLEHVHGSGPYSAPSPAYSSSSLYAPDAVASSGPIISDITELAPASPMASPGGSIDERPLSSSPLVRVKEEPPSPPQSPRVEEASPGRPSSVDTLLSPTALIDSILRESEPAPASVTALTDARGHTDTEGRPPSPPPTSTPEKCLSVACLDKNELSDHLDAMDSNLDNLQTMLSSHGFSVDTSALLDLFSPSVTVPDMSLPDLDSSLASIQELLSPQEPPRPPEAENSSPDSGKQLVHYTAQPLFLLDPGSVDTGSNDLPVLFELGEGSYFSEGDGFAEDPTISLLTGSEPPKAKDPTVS
Method in brief: as §1

[4] = target: T2, SPIC (Homo sapiens, UniProt Q8N5J4 1-248); conditions: protein: recombinant; tags: N-terminal GST; dsDNA, one strand shown
T2 sequence: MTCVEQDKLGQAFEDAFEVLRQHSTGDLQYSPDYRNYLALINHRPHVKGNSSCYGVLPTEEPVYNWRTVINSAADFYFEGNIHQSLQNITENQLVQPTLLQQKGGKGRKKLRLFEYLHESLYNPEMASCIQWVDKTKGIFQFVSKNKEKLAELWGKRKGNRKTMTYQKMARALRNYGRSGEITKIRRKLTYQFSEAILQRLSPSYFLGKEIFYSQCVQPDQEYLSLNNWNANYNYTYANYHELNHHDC
Method in brief: as §1

[5] = target: ELF4 (Homo sapiens, UniProt Q99607 1-663); conditions: protein: recombinant; tags: N-terminal GST; dsDNA, one strand shown
ELF4, sequence (Q99607 whole entry): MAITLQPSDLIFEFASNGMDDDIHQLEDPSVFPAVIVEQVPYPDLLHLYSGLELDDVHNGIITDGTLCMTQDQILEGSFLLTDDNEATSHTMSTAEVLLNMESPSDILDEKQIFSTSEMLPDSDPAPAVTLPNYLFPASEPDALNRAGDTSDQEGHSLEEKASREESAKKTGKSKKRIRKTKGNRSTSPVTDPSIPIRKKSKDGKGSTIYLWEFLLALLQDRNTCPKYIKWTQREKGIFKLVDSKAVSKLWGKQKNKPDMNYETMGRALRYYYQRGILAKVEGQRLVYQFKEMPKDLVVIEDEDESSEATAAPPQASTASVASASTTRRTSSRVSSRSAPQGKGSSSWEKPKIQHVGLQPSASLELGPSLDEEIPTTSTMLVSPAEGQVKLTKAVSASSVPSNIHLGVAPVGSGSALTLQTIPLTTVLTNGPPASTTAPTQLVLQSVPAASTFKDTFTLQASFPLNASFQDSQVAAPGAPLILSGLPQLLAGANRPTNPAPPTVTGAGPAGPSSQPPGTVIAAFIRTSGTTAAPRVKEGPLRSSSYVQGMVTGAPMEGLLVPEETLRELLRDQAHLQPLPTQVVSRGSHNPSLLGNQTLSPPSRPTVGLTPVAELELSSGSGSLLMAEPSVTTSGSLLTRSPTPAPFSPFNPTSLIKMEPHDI
Method in brief: as §1

[6] = target: T3, ELK4 (Homo sapiens, UniProt P28324-2 1-405); conditions: protein: recombinant; tags: N-terminal GST; dsDNA, one strand shown
T3 sequence: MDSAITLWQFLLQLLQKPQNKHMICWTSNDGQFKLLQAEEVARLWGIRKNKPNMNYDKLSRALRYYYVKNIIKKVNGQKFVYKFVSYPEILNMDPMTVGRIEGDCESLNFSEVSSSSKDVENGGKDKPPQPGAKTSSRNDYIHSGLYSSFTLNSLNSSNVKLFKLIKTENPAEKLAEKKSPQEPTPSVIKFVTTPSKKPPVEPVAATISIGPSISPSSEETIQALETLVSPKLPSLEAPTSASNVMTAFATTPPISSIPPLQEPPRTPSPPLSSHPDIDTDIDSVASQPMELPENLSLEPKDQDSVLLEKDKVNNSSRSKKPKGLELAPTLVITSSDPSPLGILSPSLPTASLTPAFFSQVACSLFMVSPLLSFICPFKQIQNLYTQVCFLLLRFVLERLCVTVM
Method in brief: as §1

[7] = target: T4, ETV2 (Homo sapiens, UniProt O00321 1-342); conditions: protein: recombinant; tags: N-terminal GST; dsDNA, one strand shown
T4 sequence: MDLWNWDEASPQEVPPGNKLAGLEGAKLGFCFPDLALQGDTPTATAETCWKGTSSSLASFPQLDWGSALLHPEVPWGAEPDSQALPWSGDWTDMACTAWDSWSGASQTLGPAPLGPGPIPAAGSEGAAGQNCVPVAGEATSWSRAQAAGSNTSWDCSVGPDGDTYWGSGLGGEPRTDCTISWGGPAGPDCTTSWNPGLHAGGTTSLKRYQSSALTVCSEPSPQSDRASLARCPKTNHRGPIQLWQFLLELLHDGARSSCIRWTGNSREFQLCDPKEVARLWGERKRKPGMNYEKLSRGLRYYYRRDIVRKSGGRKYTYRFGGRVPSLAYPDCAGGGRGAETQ
Method in brief: as §1

[8] = target: T5, ELF3 (Homo sapiens, UniProt P78545 1-371); conditions: protein: recombinant; tags: N-terminal GST; dsDNA, one strand shown
T5 sequence: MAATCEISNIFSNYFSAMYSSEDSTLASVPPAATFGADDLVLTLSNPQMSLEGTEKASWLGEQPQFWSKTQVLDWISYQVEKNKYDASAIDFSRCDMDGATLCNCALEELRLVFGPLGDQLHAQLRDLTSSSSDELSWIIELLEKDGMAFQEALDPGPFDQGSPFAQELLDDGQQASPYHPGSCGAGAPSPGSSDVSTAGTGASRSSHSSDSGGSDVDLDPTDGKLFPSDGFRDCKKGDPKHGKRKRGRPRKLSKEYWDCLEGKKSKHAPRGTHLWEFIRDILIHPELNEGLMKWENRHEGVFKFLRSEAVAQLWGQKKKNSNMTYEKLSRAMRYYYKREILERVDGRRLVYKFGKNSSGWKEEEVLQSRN
Method in brief: as §1

[9] = target: CRX (Homo sapiens, UniProt O43186 1-299); conditions: protein: recombinant; tags: N-terminal GST; dsDNA, one strand shown
CRX, sequence (O43186 whole entry): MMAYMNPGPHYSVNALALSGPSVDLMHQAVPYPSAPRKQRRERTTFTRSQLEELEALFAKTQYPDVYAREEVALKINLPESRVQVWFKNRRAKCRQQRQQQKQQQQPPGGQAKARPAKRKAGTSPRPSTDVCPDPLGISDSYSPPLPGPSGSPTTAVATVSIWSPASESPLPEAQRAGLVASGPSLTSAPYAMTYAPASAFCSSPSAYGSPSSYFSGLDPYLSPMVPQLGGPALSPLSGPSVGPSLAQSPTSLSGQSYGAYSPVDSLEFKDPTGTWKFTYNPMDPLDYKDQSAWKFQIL
Method in brief: as §1

[10] = target: ETV1 (Homo sapiens, UniProt P50549 1-477); conditions: protein: recombinant; tags: N-terminal GST; dsDNA, one strand shown
ETV1, sequence (P50549 whole entry): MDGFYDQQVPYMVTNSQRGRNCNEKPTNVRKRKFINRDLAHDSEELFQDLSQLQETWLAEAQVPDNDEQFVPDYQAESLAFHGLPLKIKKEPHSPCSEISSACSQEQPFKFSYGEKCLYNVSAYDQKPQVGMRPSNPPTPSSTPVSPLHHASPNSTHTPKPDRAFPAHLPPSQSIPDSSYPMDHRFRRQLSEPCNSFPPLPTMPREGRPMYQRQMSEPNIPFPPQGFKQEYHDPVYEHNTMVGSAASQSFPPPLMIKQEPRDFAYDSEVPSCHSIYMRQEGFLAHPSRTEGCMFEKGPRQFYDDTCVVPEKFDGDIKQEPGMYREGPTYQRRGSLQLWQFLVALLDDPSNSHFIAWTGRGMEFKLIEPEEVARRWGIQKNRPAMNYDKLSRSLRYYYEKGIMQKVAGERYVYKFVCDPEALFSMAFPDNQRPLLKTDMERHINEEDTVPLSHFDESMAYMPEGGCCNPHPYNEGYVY
Method in brief: as §1

[11] = target: T6, ERF (Homo sapiens, UniProt P50548 1-548); conditions: protein: recombinant; tags: N-terminal GST; dsDNA, one strand shown
T6 sequence: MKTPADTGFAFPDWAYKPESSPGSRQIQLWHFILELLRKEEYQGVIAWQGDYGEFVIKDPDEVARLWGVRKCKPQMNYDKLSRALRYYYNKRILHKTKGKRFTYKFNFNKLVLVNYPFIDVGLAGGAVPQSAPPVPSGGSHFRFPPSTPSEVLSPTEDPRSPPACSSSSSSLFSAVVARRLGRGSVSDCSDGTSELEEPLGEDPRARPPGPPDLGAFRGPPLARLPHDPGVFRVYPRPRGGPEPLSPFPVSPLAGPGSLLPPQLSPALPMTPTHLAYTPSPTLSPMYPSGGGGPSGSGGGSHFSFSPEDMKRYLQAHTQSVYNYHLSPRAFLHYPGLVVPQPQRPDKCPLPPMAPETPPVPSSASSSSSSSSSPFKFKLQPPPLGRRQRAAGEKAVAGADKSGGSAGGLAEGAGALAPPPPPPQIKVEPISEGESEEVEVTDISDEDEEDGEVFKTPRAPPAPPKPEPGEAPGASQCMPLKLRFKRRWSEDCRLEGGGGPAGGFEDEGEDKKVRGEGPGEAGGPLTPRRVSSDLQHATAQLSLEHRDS
Method in brief: as §1

[12] = target: T7, ETV3L (Homo sapiens, UniProt Q6ZN32 1-361); conditions: protein: recombinant; tags: N-terminal GST; dsDNA, one strand shown
T7 sequence: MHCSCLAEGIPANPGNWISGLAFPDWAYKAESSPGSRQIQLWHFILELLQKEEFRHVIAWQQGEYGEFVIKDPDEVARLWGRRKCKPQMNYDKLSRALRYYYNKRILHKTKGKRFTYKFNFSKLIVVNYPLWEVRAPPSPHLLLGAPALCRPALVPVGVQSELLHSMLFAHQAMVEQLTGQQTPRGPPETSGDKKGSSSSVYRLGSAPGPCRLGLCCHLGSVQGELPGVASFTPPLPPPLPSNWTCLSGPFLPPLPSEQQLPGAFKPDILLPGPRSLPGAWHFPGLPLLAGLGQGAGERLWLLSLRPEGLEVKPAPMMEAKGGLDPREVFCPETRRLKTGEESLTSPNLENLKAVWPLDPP
Method in brief: as §1

[13] = target: T8, ETS2 (Homo sapiens, UniProt P15036 1-469); conditions: protein: recombinant; tags: N-terminal GST; dsDNA, one strand shown
T8 sequence: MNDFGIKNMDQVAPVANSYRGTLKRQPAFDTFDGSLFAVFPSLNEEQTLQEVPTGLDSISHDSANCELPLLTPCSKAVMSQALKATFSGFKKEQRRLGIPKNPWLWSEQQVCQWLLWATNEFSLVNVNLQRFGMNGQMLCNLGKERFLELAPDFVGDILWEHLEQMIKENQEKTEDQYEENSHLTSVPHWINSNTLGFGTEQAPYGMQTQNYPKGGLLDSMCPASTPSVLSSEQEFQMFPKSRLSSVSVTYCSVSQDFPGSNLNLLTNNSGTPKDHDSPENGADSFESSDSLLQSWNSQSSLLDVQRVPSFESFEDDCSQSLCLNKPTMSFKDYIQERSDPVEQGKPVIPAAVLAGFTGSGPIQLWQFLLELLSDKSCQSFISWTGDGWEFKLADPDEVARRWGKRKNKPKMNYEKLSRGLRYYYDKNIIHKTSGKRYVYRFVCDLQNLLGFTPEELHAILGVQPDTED
Method in brief: as §1

[14] = target: T9, SPDEF (Homo sapiens, UniProt O95238 1-335); conditions: protein: recombinant; tags: N-terminal GST; dsDNA, one strand shown
T9 sequence: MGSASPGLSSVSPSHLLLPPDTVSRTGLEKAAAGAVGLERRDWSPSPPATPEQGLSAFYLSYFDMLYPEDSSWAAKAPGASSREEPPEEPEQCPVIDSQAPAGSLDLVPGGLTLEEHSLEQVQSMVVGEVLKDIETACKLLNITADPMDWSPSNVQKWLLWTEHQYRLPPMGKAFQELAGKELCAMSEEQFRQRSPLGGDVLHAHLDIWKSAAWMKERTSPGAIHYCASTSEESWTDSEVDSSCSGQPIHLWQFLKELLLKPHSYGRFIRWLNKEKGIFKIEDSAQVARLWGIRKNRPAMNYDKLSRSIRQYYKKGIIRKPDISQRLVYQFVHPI
Method in brief: as §1

[15] = target: T10, ETV7 (Homo sapiens, UniProt Q9Y603 1-341); conditions: protein: recombinant; tags: N-terminal GST; dsDNA, one strand shown
T10 sequence: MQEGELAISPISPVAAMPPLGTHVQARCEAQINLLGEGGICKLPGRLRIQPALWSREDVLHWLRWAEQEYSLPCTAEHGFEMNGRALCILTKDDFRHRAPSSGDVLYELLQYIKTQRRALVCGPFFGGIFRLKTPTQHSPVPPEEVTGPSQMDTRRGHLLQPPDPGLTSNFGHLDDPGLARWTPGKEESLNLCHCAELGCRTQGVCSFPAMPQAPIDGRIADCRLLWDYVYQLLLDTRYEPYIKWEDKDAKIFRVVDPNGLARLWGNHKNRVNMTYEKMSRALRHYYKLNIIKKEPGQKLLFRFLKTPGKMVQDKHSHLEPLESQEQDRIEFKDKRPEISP
Method in brief: as §1

[16] = target: T11, ELF5 (Homo sapiens, UniProt Q9UKW6-2 1-255); conditions: protein: recombinant; tags: N-terminal GST; dsDNA, one strand shown
T11 sequence: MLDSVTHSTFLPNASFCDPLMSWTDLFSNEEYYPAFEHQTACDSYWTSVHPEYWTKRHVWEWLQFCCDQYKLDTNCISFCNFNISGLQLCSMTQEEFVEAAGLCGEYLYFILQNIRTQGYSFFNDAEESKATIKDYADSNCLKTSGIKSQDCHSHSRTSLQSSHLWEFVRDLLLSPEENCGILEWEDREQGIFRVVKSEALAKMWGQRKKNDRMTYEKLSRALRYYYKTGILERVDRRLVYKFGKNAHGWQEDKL
Method in brief: as §1

[17] = target: T12, ETV3 (Homo sapiens, UniProt P41162-2 1-143); conditions: protein: recombinant; tags: N-terminal GST; dsDNA, one strand shown
T12 sequence: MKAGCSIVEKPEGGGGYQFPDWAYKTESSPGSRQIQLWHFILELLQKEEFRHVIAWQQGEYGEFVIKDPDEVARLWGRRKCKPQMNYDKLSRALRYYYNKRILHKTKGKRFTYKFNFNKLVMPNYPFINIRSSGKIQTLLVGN
Method in brief: as §1

[18] = target: ETV6 (Homo sapiens, UniProt P41212 1-452); conditions: protein: recombinant; tags: N-terminal GST; dsDNA, one strand shown
ETV6, sequence (P41212 whole entry): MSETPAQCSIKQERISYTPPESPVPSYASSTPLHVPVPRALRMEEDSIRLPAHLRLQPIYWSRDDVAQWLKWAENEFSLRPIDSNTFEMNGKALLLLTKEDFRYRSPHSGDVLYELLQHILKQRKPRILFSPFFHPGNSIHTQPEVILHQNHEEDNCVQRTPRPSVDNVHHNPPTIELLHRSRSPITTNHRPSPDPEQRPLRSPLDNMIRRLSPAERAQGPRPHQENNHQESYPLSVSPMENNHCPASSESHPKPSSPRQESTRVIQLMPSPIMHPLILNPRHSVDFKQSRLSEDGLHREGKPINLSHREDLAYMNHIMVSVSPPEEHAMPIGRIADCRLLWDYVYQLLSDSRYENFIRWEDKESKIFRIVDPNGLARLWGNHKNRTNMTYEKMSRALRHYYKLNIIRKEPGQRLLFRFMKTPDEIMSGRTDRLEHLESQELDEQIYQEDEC
Method in brief: as §1

CCTTTA
binding signal [1]: 1.3 fold enrichment (6-mer frequency, TF over GST control) | binding signal [2]: 1.22 fold enrichment (6-mer frequency, TF over GST control) | binding signal [3]: 1.31 fold enrichment (6-mer frequency, TF over GST control) | binding signal [4]: 1.32 fold enrichment (6-mer frequency, TF over GST control) | binding signal [5]: 1.35 fold enrichment (6-mer frequency, TF over GST control) | binding signal [6]: 1.42 fold enrichment (6-mer frequency, TF over GST control) | binding signal [7]: 1.34 fold enrichment (6-mer frequency, TF over GST control) | binding signal [8]: 1.51 fold enrichment (6-mer frequency, TF over GST control) | binding signal [9]: 1.57 fold enrichment (6-mer frequency, TF over GST control) | binding signal [10]: 1.37 fold enrichment (6-mer frequency, TF over GST control) | binding signal [11]: 1.34 fold enrichment (6-mer frequency, TF over GST control) | binding signal [12]: 1.38 fold enrichment (6-mer frequency, TF over GST control) | binding signal [13]: 1.32 fold enrichment (6-mer frequency, TF over GST control) | binding signal [14]: 1.38 fold enrichment (6-mer frequency, TF over GST control) | binding signal [15]: 1.23 fold enrichment (6-mer frequency, TF over GST control) | binding signal [16]: 1.41 fold enrichment (6-mer frequency, TF over GST control) | binding signal [17]: 1.33 fold enrichment (6-mer frequency, TF over GST control) | binding signal [18]: 1.41 fold enrichment (6-mer frequency, TF over GST control)

Reference: paper PMC7862700, “An all-to-all approach to the identification of sequence-specific readers for epigenetic DNA modifications on cytosine”
